# Screening results (PubChem BioAssay)
# CHX counter = counter-screen for Shiga toxin inhibitors: cycloheximide protein synthesis inhibition. max response, %. cell reporter, cycloheximide protein synthesis inhibition counterscreen. 300,000 compounds, 12% hits; in the data active = max response mostly above about 13%, no sharp cut-off; inactive = mostly below about 14%; note: read at 38.3 µM for the half of the compounds with a filed dose; 0% is about no effect
# SARS PLpro yeast = inhibitors of SARS-CoV papain-like protease in yeast | S. cerevisiae expressing SARS-CoV PLpro, growth rescue | Potency, µM (top dose mostly 32.9 µM), for the others: at the highest dose activity, positive = growth rescue, most hits filed as activators | 330,000 compounds, 0.19% hits; calls by dose curve; note: potency is the fitted concentration of half-maximal effect; 0% is about no effect; nearly all actives have a fitted effect of over 55% in size
# Shiga inhibitor = Shiga toxin inhibition; Vero cells, Shiga toxin protein synthesis inhibition reporter; AID 2315; 290,000 compounds, 9.2% hits; inhibition, % at 38.7 µM; in the data active = inhibition mostly above about 28%, no sharp cut-off; inactive = mostly below about 43%; note: 0% is about no effect
# Pf growth 96h = P. falciparum growth inhibition at 96 hours | AID 504834 | 320,000 compounds, 6.9% hits | Potency, µM (highest dose often 28.7 µM), without a hit: at the top dose activity change, negative = inhibition, hits mostly inhibitors | P. falciparum luciferase reporter growth, 96 h; note: potency is the fitted concentration of half-maximal effect; % is set by controls: 0 for no effect and ±100 for the full control effect
#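 96 h incubation, 37 C, 5% CO2, of luciferase-reporter P. falciparum-infected RBCs (2% hematocrit, 0.05% parasitemia final) with test compounds; endpoint luminescence.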
# AMA1 RON2 block = AMA1-RON2 (P. falciparum) interaction inhibition; AlphaScreen AMA1-biotinylated RON2 peptide binding; Potency, µM (highest dose often 58.2 µM), for the others: at the top dose activity change, negative = inhibition, actives largely listed as inhibitors; 360,000 compounds, 0.2% hits;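 note: potency is the fitted concentration of half-maximal effect; 0% = vehicle wells and -100% = peptide control; nearly all actives have a fitted effect of over 45% in size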
#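 AMA1 (3D7) with his tag at 25 nM final met compounds first, then biotinylated RON2 peptide at 25 nM; detection used donor plus acceptor beads, 10 µg/mL apiece, read by AlphaScreen after 30 min at room temperature.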
# Pf growth 48h = inhibits P. falciparum growth in the first generation, 48 h. P. falciparum luciferase growth in erythrocytes, 48 h. AID 504832. 310,000 compounds, 5.9% hits. Potency, µM (highest dose often 28.7 µM), for inactives: at the top dose activity change, negative = inhibition, usual class: inhibitors; note: potency is the fitted concentration of half-maximal effect; % is set by controls: 0 for no effect and ±100 for the full control effect
#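 Luciferase-expressing P. falciparum in infected erythrocytes (2% hematocrit, 0.1% parasitemia final) in RPMI 1640/0.5% Albumax were exposed to compound for 48 hours at 37 C, 5% CO2; growth read as luminescence.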
# Active calls of the source: *; i = inactive; ? = inconclusive; . = not tested or not shown; [ ] = dose if it differs, or a comment. Shown are actives, neighbours in structure and some others; about 19% of the full set was active somewhere. Unless noted, calls come from the whole dose curve; as a rule, active = well fitted curve in the direction sought with a large enough effect; inconclusive = small, poorly fitted or top-dose-only effect, or another doubt; inactive = no such curve, though single readings can be large; an effect the other way counts as inactive or inconclusive.
SMILES,CHX counter,SARS PLpro yeast,Shiga inhibitor,Pf growth 96h,AMA1 RON2 block,Pf growth 48h
Cc1ccc(S(=O)(=O)N2CCC(=O)N([C@H](COCc3ccc(Cl)c(Cl)c3)Cc3ccccc3)CC2)cc1,.,.,.,.,4%,.
CCOc1ccccc1/C=N/Nc1ccccc1[N+](=O)[O-],-2,1%,-18,152%,?,48%
CN(CCOc1ccccc1)C(=O)C1CCC(=O)N(CCc2ccc(Cl)cc2)C1 (stereo not drawn),46*,2%,87*,-14%,-5%,-13%
O=C1C(Cc2ccc(Br)cc2)SC(=Nc2ccccc2)N1c1ccccc1 (stereo not drawn),-1,-34%,23,?,7%,13µM*
Nn1c(SCC(=O)Nc2ccc(N3CCOCC3)cc2)nnc1-c1ccccc1F,.,1%,.,143%,-8%[11.6 µM],127%
O=C(NCCCN1CCCC1=O)Nc1ccccc1Cl,7,-1%,20,13%,1%,13%
CCc1nnc(NC(=O)c2ccc(OC)cc2OC)s1,38*,0%,66*,2%,-3%,144%
CN1CCN(C(=S)c2ccc(-c3cccc([N+](=O)[O-])c3)o2)CC1,51*,0%,102*,206%,-18%,231%
Cc1ccc(-c2cc3ccccc3nc2N2CCCC2)cc1,-4,2%,-24,3%,69%,?
NC(=O)N/N=C/c1ccc(-c2cccc(C(F)(F)F)c2)o1,48,-4%,38*,74%,1%,34%
CCOc1ccc(NC(=S)Nc2ccc(Br)cc2Cl)cc1,-1,0%,16,-12%,9%,0%
CCC(=O)Nc1ccc(-c2cc(-c3ccccc3)nc(-c3ccc(NC(=O)CC)cc3)n2)cc1,-1,-2%,9,13µM*,9%,?
Cc1ccc(C(=O)N(CCCN(C)C)c2nc3ccc(Cl)cc3s2)cc1C,-7,-5%,-32,?,?,12µM*
CC(=O)Nc1ccc(OCC(O)Cn2cnc3ccccc32)cc1 (stereo not drawn),-1,8%,-9,7.4µM*,-1%,24%
COc1ccc2nc(C)cc(N3CCN(c4ccccc4)CC3)c2c1,-6,-2%,3,9.3µM*,?,13µM*
c1ccc(-c2n[nH]c(-c3ccccc3)c2-c2nc3ccccc3[nH]2)cc1,-3,2%,-13,12%,-13%,2%
O=C1NC(c2ccc(O)cc2)Nc2ccccc21 (stereo not drawn),13*,3%,16,-29%,-6%,16%
CCc1c(C)sc(NC(=S)Nc2nc(C)cc(C)n2)c1C(=O)OC,12,0%,-6,53%,-20%,?
CCCCn1c(N)c(N(CCOC)C(=O)c2ccc(COc3ccccc3)o2)c(=O)[nH]c1=O,.,-2%,.,?,20%,?
Cc1ccc2cc(CN(Cc3cccs3)Cc3nnnn3C(C)(C)C)c3nnnn3c2c1,-2,-3%,-17,8%[5.75 µM],.,-20%
Cc1cnc(CN(C)C(=O)c2ccc3oc(Cc4ccccc4)nc3c2)[nH]1,13,1%,-3,4.7µM*,-11%,-19%
COc1cccc(C(=O)NCC2CCN(c3ccc(S(=O)(=O)N4CCOCC4)cc3)CC2)c1,0,2%,-23,5.2µM*,-13%,12µM*
CCc1ccc(Nc2nnc(SCC(=O)N(C)C3CCS(=O)(=O)C3)s2)cc1 (stereo not drawn),17*,-1%,23,?,19%,9.3µM*
Cc1ccccc1-c1ccc(CN2CCN(C)C(CCO)C2)cc1 (stereo not drawn),11*,0%,19*,?,1%,?
CC1(C)Oc2ccc(C(=O)NC3CCCCC3)cc2N(CC#N)C1=O,12,0%,8,?,-9%,?
SMILES,CHX counter,SARS PLpro yeast,Shiga inhibitor,Pf growth 96h,AMA1 RON2 block,Pf growth 48h
O=C(COc1ccc(Br)cc1)OCCN1CCCCC1,9,5%,16,?,-23%,-24%
COc1ccc(C(C)NC(=O)Nc2ccc(C(C)=O)cc2)cc1OC (stereo not drawn),23*,-4%,23,285%,0%,-8%
CCc1nnc2c(NCCc3ccccc3)nc3ccccc3n12,-3,-1%,2,5%,2%,5%
Cc1cc(C(F)(F)F)nn1CC(=O)N(C)c1ccccc1,-4,1%,-13,36%,-8%,13%
CCN(CC)c1ccc(/C=C2/C(=O)N(c3ccc([N+](=O)[O-])cc3)N=C2N2CCOCC2)cc1,1,1%,-4,53%,.,-16%
O=C1C=C(Nc2ccc(Cl)cc2)CC(c2ccco2)C1 (stereo not drawn),2,2%,6,?,5%,9.3µM*
CC(=O)n1cc([C@H]2C=C(C(N)=O)O[C@@H](OCc3ccc(CO)cc3)C2)c2ccccc21,.,.,.,.,-1%,.
CCCCc1nc(SCC(=O)N2CCOCC2)c2c(=O)n(C)c(=O)n(C)c2n1,-1,3%,-1,10%,-11%,12%
COC(=O)c1ccc2nc(-c3ccco3)c(Cc3ccccc3)n2c1,.,.,.,.,-6%,.
O=c1c(=NNc2ccccc2Cl)c(=O)c2ccccc12,41*,-2%,83*,74%,-18%,364%
COC(=O)c1ccc(CNC(=O)c2ccc(COc3ccccc3)cc2)cc1,8,7%,-32,4%,-1%,-23%
CC(=O)Nc1ccc(S(=O)(=O)N[C@@H](C)C(=O)OCc2cc([N+](=O)[O-])cc3c2OCOC3)cc1,-7,2%,-3,22%,14%,51%
Cc1c2c(n3c(nc4ccccc43)c1C#N)N(c1ccccc1)CC2,6,-3%,-46,0.66µM*,.,2.1µM*
COC(=O)C1=C(C)NC2=C(C(=O)CC(C)(C)C2)C1c1cn(Cc2ccc(Br)cc2)nc1-c1ccccc1 (stereo not drawn),2,5%,-2,?,18%,13µM*
Cc1ccc2oc(C(=O)NCc3ncc(C)[nH]3)c(C)c2c1,11,0%,-7,5%,-11%,-10%
Cc1ccc(NC(=S)Nc2ccc3cn[nH]c3c2)cc1,18*,3%,33,56%,-2%,12%
COc1ccc(CN(C)CC(O)COC(c2ccccc2)c2ccccc2)c(OC)c1OC (stereo not drawn),-4,6%,-7,?,0%,10µM*
Cc1cccc(Nc2nnc(SCC(=O)Nc3cccnc3Cl)s2)c1,27*,8%,25,?,9%,-3%
O=C(NN=Cc1cc([N+](=O)[O-])ccc1O)c1cccc2ccccc12,.,.,.,.,58%,.
CC(C)CNC(=O)c1ccccc1NC(=O)CCSc1ccccc1,-1,-8%,-13,?,35%,14%
O=C1c2ccccc2C(=O)C1c1ccc(F)cc1,.,.,.,?,.,-7%
COc1cc2oc3cc(C)oc(=O)c3c2cc1OC,5,-1%,26,-26%,-5%,?
Cc1cnc(CN(C)C(=O)c2ccc3oc(Cc4ccc(Cl)cc4)nc3c2)[nH]1,-1,-12%,-14,4%,-5%,?
CC(C)N(C(=O)Cn1c(SCC(=O)Nc2nccs2)nc2ccccc21)C(C)C,-2,0%,22,37%,21%,?
